Results reported in PubChem BioAssay (Tox21).
Active and inactive are the calls of the source. Entries that show only a call come without a potency. Unless noted, calls follow the shape of the dose curve; as a rule, active = well fitted curve in the direction sought with a large enough effect in the repeat runs; inconclusive = weak or mixed curves; inactive = flat fitted curve, though single readings scatter.

System: not listed separately
Test: qHTS assay to test for compound auto fluorescence at 460 nm (blue) in HepG2 cell free culture (AID 720685)
Details: Cell-free culture medium, blue autofluorescence 405/460 nm; series mostly up to 91.3 µM
Procedure, shortened: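 Cell-free plates of MEM plus 10% FBS received 23 nL compound or DMSO vehicle; blue-channel (405/460 nm) intensity scored against triamterene as reference fluorophore.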

SMILES | outcome
CCCCC(=O)O[C@]1(C(=O)CO)[C@H](C)C[C@H]2[C@@H]3CCC4=CC(=O)C=C[C@]4(C)[C@@]3(F)[C@@H](O)C[C@@]21C | inactive
Oc1ccccc1F | inactive
O=C1Nc2ccc([N+](=O)[O-])cc2C1=O | inactive

System: not listed separately
Test: qHTS assay to test for compound auto fluorescence at 535 nm (green) in HepG2 cell free culture (AID 720686)
Details: Cell-free medium, green autofluorescence 485/535 nm; series mostly up to 91.3 µM

SMILES | outcome | fluorescence, % of fluorescein control
NC1=NCC2c3ccccc3Cc3ccccc3N12 (stereo unspecified) | inactive | –
Cc1cc2c(s1)Nc1ccccc1N=C2N1CCN(C)CC1 | inactive | –
CCC(=O)c1ccc2c(c1)N(CCCN(C)C)c1ccccc1S2 | inactive | –
CC(=O)Oc1cc(C(C)C)c(OCCN(C)C)cc1C | – | -0.0374% [at 18.6 µM] (inactive)
CC(C)=CCCC(C)CCOC=O (stereo unspecified) | inactive | –
CC1(C)C(=O)N(Cl)C(=O)N1Br | inactive | –
CCN(CC)CC1CCCCN1CC(=O)N1c2ccccc2C(=O)Nc2cccnc21 (stereo unspecified) | inactive | –
CC1=C(CC(=O)O)c2cc(F)ccc2/C1=C\c1ccc(S(C)(=O)=O)cc1 | inactive | –
Cc1ccc(C)c(N)c1 | inactive | –
CC1(O)CSC(C)(O)CS1 (stereo unspecified) | inactive | –
CCN(CC)CCOc1ccc(Cc2ccccc2)cc1 | inactive | –
CC(C)O | inactive | –
CC1CN(c2ccccc2)NC1=O (stereo unspecified) | inactive | –
O=c1[nH]c(=O)n([C@H]2C[C@H](O)[C@@H](CO)O2)cc1C(F)(F)F | inactive | –
Cc1c[nH]c(=S)[nH]c1=O | inactive | –
O=C(CC(=O)C(F)(F)F)c1ccccc1 | inactive | –
CCCCN1C[C@H](O)[C@@H](O)[C@H](O)[C@H]1CO | inactive | –
CCCCCCOc1ccc(N)cc1 | inactive | –

SMILES | outcome | fluorescence, % of fluorescein control
CC1=NN(c2cc(Cl)c(S(=O)(=O)O)cc2Cl)C(=O)C1N=Nc1ccc(S(=O)(=O)O)cc1 (stereo unspecified) | inactive | –
CC(C)(C)C1CCCCC1=O (stereo unspecified) | inactive | –
CC1=C2[C@H](/C=C(\C)C(=O)O)CC[C@@H](C)[C@H]2CC1 | inactive | –
CN1C(=O)CC(c2ccccc2)C1=O (stereo unspecified) | inactive | –
Clc1cccc(-c2cc(Cl)cc(Cl)c2)c1 | inactive | –
CCCCCCCCc1ccc(S(=O)(=O)O)cc1 | inactive | –
O=C(Cl)c1cccc([N+](=O)[O-])c1 | inactive | –
C=O | inactive | –
Cc1c(N)cccc1N | inactive | –
COc1ccc(Nc2ccc(OC)cc2)cc1 | inactive | –
CCCCCCCCCCCCCCCCOP(=O)([O-])OCC[N+](C)(C)C | inactive | –
CN(CCCN1c2ccccc2CCc2ccccc21)CC(=O)c1ccc(Cl)cc1 | inactive | –
O=C1CCCCCCCCCCC(=O)OCCO1 | inactive | –
CCOC(=O)CS | inactive | –
CCOC(=O)COc1ccc2c(c1)CC(NCC(O)c1cccc(Cl)c1)CC2 (stereo unspecified) | inactive | –
CCCCC(=O)O[C@]1(C(=O)CO)[C@H](C)C[C@H]2[C@@H]3CCC4=CC(=O)C=C[C@]4(C)[C@@]3(F)[C@@H](O)C[C@@]21C | inactive | –
Oc1ccccc1F | inactive | –
O=C1Nc2ccc([N+](=O)[O-])cc2C1=O | inactive | –

System: not listed separately
Test: qHTS assay to test for compound auto fluorescence at 460 nm (blue) in HepG2 cells (AID 720687)
Details: autofluorescence 405/460 nm, 1 h; series mostly up to 91.3 µM
Procedure, shortened: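 HepG2 cells in MEM with 10% FBS, attached overnight at 37 C, were exposed to compound or DMSO for 1 hr at 37 C, 5% CO2. Blue fluorescence was read at 405/460 nm, with triamterene as reference fluorophore.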

SMILES | outcome | fluorescence, % of fluorescent control
NC1=NCC2c3ccccc3Cc3ccccc3N12 (stereo unspecified) | inactive | –
Cc1cc2c(s1)Nc1ccccc1N=C2N1CCN(C)CC1 | inactive | –
CC(=O)Oc1cc(C(C)C)c(OCCN(C)C)cc1C | – | -0.0099% [at 18.6 µM] (inactive)
CC(C)=CCCC(C)CCOC=O (stereo unspecified) | inactive | –
CC1(C)C(=O)N(Cl)C(=O)N1Br | inactive | –
CCN(CC)CC1CCCCN1CC(=O)N1c2ccccc2C(=O)Nc2cccnc21 (stereo unspecified) | inactive | –
CC1=C(CC(=O)O)c2cc(F)ccc2/C1=C\c1ccc(S(C)(=O)=O)cc1 | inactive | –
Cc1ccc(C)c(N)c1 | inactive | –
CC1(O)CSC(C)(O)CS1 (stereo unspecified) | inactive | –
CC1CN(c2ccccc2)NC1=O (stereo unspecified) | inactive | –
O=c1[nH]c(=O)n([C@H]2C[C@H](O)[C@@H](CO)O2)cc1C(F)(F)F | inactive | –
Cc1c[nH]c(=S)[nH]c1=O | inactive | –
O=C(CC(=O)C(F)(F)F)c1ccccc1 | inactive | –
CCCCN1C[C@H](O)[C@@H](O)[C@H](O)[C@H]1CO | inactive | –
CC(C)(C)C1CCCCC1=O (stereo unspecified) | inactive | –
CC1=C2[C@H](/C=C(\C)C(=O)O)CC[C@@H](C)[C@H]2CC1 | inactive | –
CN1C(=O)CC(c2ccccc2)C1=O (stereo unspecified) | inactive | –
Clc1cccc(-c2cc(Cl)cc(Cl)c2)c1 | inactive | –
O=C(Cl)c1cccc([N+](=O)[O-])c1 | inactive | –
Cc1c(N)cccc1N | inactive | –
COc1ccc(Nc2ccc(OC)cc2)cc1 | inactive | –
CCCCCCCCCCCCCCCCOP(=O)([O-])OCC[N+](C)(C)C | inactive | –
CN(CCCN1c2ccccc2CCc2ccccc21)CC(=O)c1ccc(Cl)cc1 | inactive | –
CCOC(=O)CS | inactive | –
CCOC(=O)COc1ccc2c(c1)CC(NCC(O)c1cccc(Cl)c1)CC2 (stereo unspecified) | inactive | –
CCCCC(=O)O[C@]1(C(=O)CO)[C@H](C)C[C@H]2[C@@H]3CCC4=CC(=O)C=C[C@]4(C)[C@@]3(F)[C@@H](O)C[C@@]21C | inactive | –
Oc1ccccc1F | inactive | –
O=C1Nc2ccc([N+](=O)[O-])cc2C1=O | inactive | –

Molecular target: Glucocorticoid receptor (Homo sapiens) (UniProt P04150)
Test: qHTS assay to identify small molecule agonists of the glucocorticoid receptor (GR) signaling pathway (AID 720691; active = well fitted activation curve with a large enough effect in the signal ratio in the repeat runs, not every such curve was filed as active; inconclusive = weak or mixed curves, or effect the other way; inactive = no such curve, though single readings can be large or run the other way; the % refers to the signal ratio; also: potency is read from the fitted curve at half-maximal effect)
Details: GR-bla HeLa, beta-lactamase reporter ratio, 18 h; series mostly up to 62.4 µM
Procedure, shortened: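 Cells: GR-bla HeLa, endogenous GR with stably integrated GRE-beta-lactamase reporter. Treatment 18 h, 37 C, compounds delivered in DMSO. Detection via LiveBLAzer B/G FRET substrate, 2 h RT, fluorescence intensity.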

Sequence of Glucocorticoid receptor (Homo sapiens) (P04150 whole entry, looked up): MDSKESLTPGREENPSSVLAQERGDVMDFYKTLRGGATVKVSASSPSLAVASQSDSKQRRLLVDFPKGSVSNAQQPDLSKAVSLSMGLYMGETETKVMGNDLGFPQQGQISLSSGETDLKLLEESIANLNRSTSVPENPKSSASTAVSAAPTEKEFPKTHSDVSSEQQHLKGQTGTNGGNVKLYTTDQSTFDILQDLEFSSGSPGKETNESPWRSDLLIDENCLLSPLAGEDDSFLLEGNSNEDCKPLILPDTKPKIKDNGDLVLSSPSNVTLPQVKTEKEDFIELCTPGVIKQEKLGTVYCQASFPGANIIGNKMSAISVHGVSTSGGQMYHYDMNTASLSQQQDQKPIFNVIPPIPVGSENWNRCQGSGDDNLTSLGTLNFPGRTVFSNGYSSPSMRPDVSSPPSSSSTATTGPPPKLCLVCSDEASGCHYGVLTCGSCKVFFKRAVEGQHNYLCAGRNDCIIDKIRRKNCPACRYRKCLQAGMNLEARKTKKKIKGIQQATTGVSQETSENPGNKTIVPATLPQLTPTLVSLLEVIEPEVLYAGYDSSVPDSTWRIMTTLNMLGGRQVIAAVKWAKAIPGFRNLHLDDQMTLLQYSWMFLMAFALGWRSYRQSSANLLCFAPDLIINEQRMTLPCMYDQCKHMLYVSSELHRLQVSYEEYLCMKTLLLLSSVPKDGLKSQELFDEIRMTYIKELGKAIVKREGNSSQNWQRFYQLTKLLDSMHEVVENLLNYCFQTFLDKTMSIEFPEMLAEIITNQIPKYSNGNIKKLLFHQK

SMILES | Potency
NC1=NCC2c3ccccc3Cc3ccccc3N12 (stereo unspecified) | inactive
Cc1cc2c(s1)Nc1ccccc1N=C2N1CCN(C)CC1 | inactive
CCC(=O)c1ccc2c(c1)N(CCCN(C)C)c1ccccc1S2 | inactive
CC(=O)Oc1cc(C(C)C)c(OCCN(C)C)cc1C | inactive
CC(C)=CCCC(C)CCOC=O (stereo unspecified) | inactive
CC1(C)C(=O)N(Cl)C(=O)N1Br | inactive
Cc1ccc(C)c(N)c1 | inactive
CC1(O)CSC(C)(O)CS1 (stereo unspecified) | inactive
CC1CN(c2ccccc2)NC1=O (stereo unspecified) | inactive
O=c1[nH]c(=O)n([C@H]2C[C@H](O)[C@@H](CO)O2)cc1C(F)(F)F | inactive
CCCCN1C[C@H](O)[C@@H](O)[C@H](O)[C@H]1CO | inactive
CCCCCCOc1ccc(N)cc1 | inactive
CC(C)(C)C1CCCCC1=O (stereo unspecified) | inactive
CN1C(=O)CC(c2ccccc2)C1=O (stereo unspecified) | inactive
CCCCCCCCc1ccc(S(=O)(=O)O)cc1 | inactive
O=C(Cl)c1cccc([N+](=O)[O-])c1 | inactive
Cc1c(N)cccc1N | inactive
COc1ccc(Nc2ccc(OC)cc2)cc1 | inactive
CCCCCCCCCCCCCCCCOP(=O)([O-])OCC[N+](C)(C)C | inactive
CN(CCCN1c2ccccc2CCc2ccccc21)CC(=O)c1ccc(Cl)cc1 | inactive
CCOC(=O)CS | inactive
CCCCC(=O)O[C@]1(C(=O)CO)[C@H](C)C[C@H]2[C@@H]3CCC4=CC(=O)C=C[C@]4(C)[C@@]3(F)[C@@H](O)C[C@@]21C | 4.3 nM [inconclusive] (active)
Oc1ccccc1F | inactive
O=C1Nc2ccc([N+](=O)[O-])cc2C1=O | inactive
